Screening results: PubChem BioAssay, Broad Institute
Hits are enriched below; roughly 2.9% of the tested compounds scored in any of these assays.
esBAF inh = Bmi1 luciferase reporter increase in mESCs, primary screen, esBAF inhibitor project, mouse ES cells, Bmi1 luciferase knock-in, single point; 24 h; 100% = twice the neutral-well signal; reporter increase, % at 12.5 µM; actives 2% (n = 350,000); in the data active = activation above about 40%; inconclusive = no clear call, values can overlap the other calls;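 note: 0% = median of the plate's neutral control wells and 100% = double that signal; a rise in the Bmi1 reporter signal indicates esBAF inhibition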
MITF act = activators of MITF-driven TRPM1 promoter reporter, primary screen, cell-based, SK-MEL-5, luciferase, single point; SK-MEL-5 TRPM1-promoter luciferase, 24 h; % of positive control, neutral wells = 0; activation, % at 12.5 µM; actives 0.75% (n = 300,000); AID 588334, 2011;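 active = mean activation of at least 80% with every replicate also reaching 80%; inconclusive = mean reaches 80% but some replicate falls short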;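 note: 0% = neutral control wells and 100% = parthenolide positive control wells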
PvdQ inh = P. aeruginosa PvdQ acylase inhibitors, primary screen, biochemical, fluorescence, plate reader and imaging, single point; PvdQ acylase [Pseudomonas aeruginosa LESB58]; purified PvdQ acylase; inhibition, % at 10 µM; actives 0.063% (n = 340,000); in the data active = inhibition above about 30%, passing the limit was not always enough; inconclusive = no clear call, values can overlap the other calls;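 note: 0% = vehicle neutral wells and 100% = reference inhibitor wells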
Wnt bcat act = Wnt/beta-catenin pathway activators, primary screen, cell-based, plate reader, single point; activation, % at 9.35 µM; actives 1.2% (n = 300,000); AID 743398, 2014; Wnt/beta-catenin reporter cell assay, activator; in the data active = activation above about 30%, passing the limit was not always enough; inconclusive = no clear call, values can overlap the other calls;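 note: 0% = neutral control wells and 100% = positive control wells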
N-glyco inh = increase of ERlucT glycosylation luciferase signal, primary screen, N-linked glycosylation inhibitor project, D54 ERlucT cells, luminescence, set 2; reporter increase, % at 12.5 µM; actives 0.23% (n = 360,000); D54 ERlucT glycosylation luciferase reporter, 24 h; percent of 100 nM tunicamycin response;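 active = mean luciferase reporter signal, scaled so untreated is 0 and the glycosylation-blocking control 100, at or above a set limit in every replicate; inconclusive = mean reaches the limit but not every replicate does; inactive = mean below the limit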;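 note: luciferase carries N-glycosylation sites so blocking glycosylation raises the light; 0% = median of neutral control wells and 100% = median of 100 nM tunicamycin wells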
Vif imaging = HIV Vif self-association inhibitors, primary screen, imaging, HEK293T, single point; actives 0.35% (n = 340,000); HEK293T cells, Vif self-association by quenched fluorescence, 24 h; inhibition, % at 7.49 µM; in the data active = inhibition above about 50%, passing the limit was not always enough; inconclusive = no clear call, values can overlap the other calls; inactive = below about 31%
* hit, by the source's call; ? = inconclusive; / = no result given.

SMILES	esBAF inh	MITF act	PvdQ inh	Wnt bcat act	N-glyco inh	Vif imaging
Cc1[nH]n(-c2ccccc2)c(=O)c1N=Nc1ccc2c(c1)OCO2	64*	49	-1	50*	-1	-6
CCOC(=O)c1cccc(NC(=O)c2cnc3ccccc3n2)c1	53*	28	-22	-4	-1	-1
COc1cc(C)ccc1OCc1cc(C(=O)N2CCCCCCC2)no1	55*	63	-2	20	1	-9
Brc1cccc(-c2nc(-c3ccncc3)no2)c1	57*	69	-11	-3	7	-4
Cc1nc(-c2cccc(NC(=O)C3CCCCC3)c2)cs1	2	2	1	1	2	21
CCOC(=O)c1ccc[n+](CC(=O)Nc2cc(C(F)(F)F)ccc2Cl)c1	/	-7	-8	-1	5	53*
CC1CCN(c2nc3ccc(C(=O)NCCCN4CCCCC4)cc3s2)CC1	62*	-53	-18	5	-1	12
CC(=O)c1nn(-c2ccc(Cl)cc2)cc1C(=O)c1ccccc1	/	/	-4	2	0	5
C[C@H](CO)N1C[C@H](C)[C@H](CN(C)Cc2ccccc2)OCCCC[C@H](C)Oc2ccc(NC(=O)Nc3ccccc3)cc2C1=O	-11	/	/	/	/	/
CC(C)C(=O)N=C1SC2CS(=O)(=O)CC2N1Cc1ccc(Cl)cc1 (stereo unspecified)	/	7	3	-2	3	3
CNC(=O)C[C@@H]1CC[C@@H]2[C@@H](COc3ccc(NC(=O)Nc4cccc(F)c4)cc3C(=O)N2C)O1	3	/	/	/	/	/
CC(=O)N1[C@H](CN(C)C(=O)C2CCC2)[C@@H](c2ccccc2)[C@@H]1CO	-2	/	/	/	/	/
COc1cccc(CNc2ccc3c(c2)CCC3)c1	21	14	2	6	-7	60*
COc1ccc(S(=O)(=O)N[C@@H]2CC[C@H](CC(=O)O)O[C@H]2CO)cc1	0	/	/	/	/	/
COc1cc(/C=C2\C(=O)N(c3cccc(C(=O)O)c3)N=C2C)ccc1OCc1ccccc1	52*	/	/	11	1	/
COc1cc(/C=C/c2ccc3cccc(O)c3n2)cc(OC)c1OC	14	-78	-14	65*	-17	/
CCOCc1nnc(NC(=O)c2ccc(OC)cc2)s1	53*	37	5	/	0	-10
CCCNC(=O)Nc1ccc2c(c1)OC[C@@H](C)N(C(=O)C1CC1)C[C@H](C)[C@@H](OC)CN(C)C2=O	-3	/	/	/	/	/
CC(C)c1c(C(=O)Nc2ccccc2)c(-c2ccccc2)c(-c2ccc(F)cc2)n1CC[C@@H](O)C[C@@H](O)CC(=O)O	-18	/	/	5	80*	5
Cc1cc(C)n(CC(=O)O)c(=O)c1[N+](=O)[O-]	/	0	8	35*	1	6
C[C@H]1CN([C@@H](C)CO)C(=O)c2cc(NC(=O)C3CC3)ccc2O[C@@H]1CN(C)Cc1ccccc1	-4	/	/	/	/	/
C[C@H]1CCCCO[C@H](CN(C)S(=O)(=O)c2ccc(F)cc2)[C@@H](C)CN([C@@H](C)CO)C(=O)c2cc(NC(=O)Cc3ccccc3)ccc2O1	-3	/	/	/	/	/
N#Cc1ccsc1NC(=O)c1ccc2ncsc2c1	71*	/	/	18	0	-2
Cc1ccc(NC(=O)/C(C#N)=N/Nc2ccc(C(=O)O)cc2)c(C)c1	/	0	5	44*	-1	-6
COc1cccc(NC(=O)N[C@H]2C=C[C@@H](CC(=O)Nc3ccccc3)O[C@H]2CO)c1	1	/	/	/	/	/
SMILES	esBAF inh	MITF act	PvdQ inh	Wnt bcat act	N-glyco inh	Vif imaging
C[C@H](CO)N1C[C@H](C)[C@H](CN(C)C(=O)C2CC2)Oc2ncc(C#Cc3ccccc3F)cc2C1=O	1	/	/	/	/	/
CO[C@H]1CN(C)C(=O)c2ccc(NC(=O)Nc3ccccc3F)cc2OC[C@H](C)N(C(C)=O)C[C@H]1C	-3	/	/	/	/	/
CN(C)c1ccc(/C=N/NC(=O)CCCO)cc1	/	4	-7	4	1	19
O=C(NC1CCCC1)c1n[nH]c2ccccc12	53*	66	-3	8	-6	14
O=C(Nc1ncc(Cc2ccccc2Cl)s1)C1CCCO1 (stereo unspecified)	71*	73	-6	10	-8	-1
C[C@@H]1CN([C@H](C)CO)C(=O)c2cc(NC(=O)CCCN(C)C)ccc2O[C@H]1CN(C)C(=O)Nc1ccccc1	2	/	/	/	/	/
CCn1c(C)cc(O)c(C(=O)Nc2cccc(Cl)c2)c1=O	-10	52	15	5	1	5
Cc1cc(C(=O)COC(=O)C2=COCCO2)c(C)n1-c1cccc(F)c1	55*	107*	0	2	-14	-3
CN(C)S(=O)(=O)Oc1cccc(C(=O)Nc2ccc(Cl)c(Cl)c2)c1	72*	33	2	/	-13	-17
O=C(Nc1ccc(Cl)cc1)c1ccc2nsnc2c1	109*	67	-6	-1	-1	-7
COc1ccccc1CN(C)C[C@@H]1OCc2cn(nn2)CCCC(=O)N([C@@H](C)CO)C[C@@H]1C	2	/	/	/	/	/
O=C(O)CC(=O)Nc1ccccc1	1	-7	-2	/	-1	4
Cc1ccc2cc(C#N)c(SCC(=O)NCC3CCCO3)nc2c1 (stereo unspecified)	-5	7	-14	/	1	-1
Cc1cc(N2CCOCC2)nc2ccc(NC(=O)CCC(=O)N3CCN(c4ccc(F)cc4)CC3)cc12	13	9	5	4	-1	-8
C[C@H]1CN([C@@H](C)CO)C(=O)c2cc(NC(=O)Nc3ccc(C(F)(F)F)cc3)ccc2O[C@@H]1CN(C)S(C)(=O)=O	1	/	/	/	/	/
Cc1ccc2nc(-c3ccc(NC(=O)CN4CCN(c5ccccn5)CC4)cc3)sc2c1	/	/	/	36*	-7	-24
COc1ccc(C(=O)c2ccc(Br)cc2)cc1	55*	52	-14	-5	-1	-10
CN(C)c1ccc(NC(=O)c2ccc([N+](=O)[O-])cc2Cl)cc1	/	30	5	10	-7	-1
S=c1nc[nH]c2nc[nH]c12	-15	-57	-7	20	247*	-3
CCN1C(=O)c2cccc3c(S(=O)(=O)Nc4ccccn4)ccc1c23	-13	/	-4	14	50*	31
COCc1cc(C)nc2sc(C(=O)Nc3ccc(OC)cc3)c(N)c12	33	/	-8	5	1	-1
COc1ccc(NC(=O)N2C[C@@H](O)COC[C@@H]3O[C@@H](CC(=O)NCc4ccccc4OC)CC[C@H]32)cc1	5	/	/	/	/	/
COc1ccc(CN(C)C[C@H]2Oc3c(NS(=O)(=O)c4c(C)noc4C)cccc3C(=O)N([C@H](C)CO)C[C@H]2C)cc1	-3	/	/	/	/	/
CC(NC(=O)c1cc(COc2ccc3ncccc3c2)on1)c1ccc(F)cc1 (stereo unspecified)	-14	-11	11	-4	-4	/
